# Experiments:
# [1] = target: Sphingosine kinase 1 (Homo sapiens) (UniProt Q9NYA1); conditions: at 1 µM;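 also: mean SPHK1 inhibition value reported from the GSK PKIS kinase panel screen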
# [2] = target: T1, Sphingosine kinase 2 (Homo sapiens) (UniProt Q9NRA0); conditions: at 0.1 µM
# T1 sequence (whole entry): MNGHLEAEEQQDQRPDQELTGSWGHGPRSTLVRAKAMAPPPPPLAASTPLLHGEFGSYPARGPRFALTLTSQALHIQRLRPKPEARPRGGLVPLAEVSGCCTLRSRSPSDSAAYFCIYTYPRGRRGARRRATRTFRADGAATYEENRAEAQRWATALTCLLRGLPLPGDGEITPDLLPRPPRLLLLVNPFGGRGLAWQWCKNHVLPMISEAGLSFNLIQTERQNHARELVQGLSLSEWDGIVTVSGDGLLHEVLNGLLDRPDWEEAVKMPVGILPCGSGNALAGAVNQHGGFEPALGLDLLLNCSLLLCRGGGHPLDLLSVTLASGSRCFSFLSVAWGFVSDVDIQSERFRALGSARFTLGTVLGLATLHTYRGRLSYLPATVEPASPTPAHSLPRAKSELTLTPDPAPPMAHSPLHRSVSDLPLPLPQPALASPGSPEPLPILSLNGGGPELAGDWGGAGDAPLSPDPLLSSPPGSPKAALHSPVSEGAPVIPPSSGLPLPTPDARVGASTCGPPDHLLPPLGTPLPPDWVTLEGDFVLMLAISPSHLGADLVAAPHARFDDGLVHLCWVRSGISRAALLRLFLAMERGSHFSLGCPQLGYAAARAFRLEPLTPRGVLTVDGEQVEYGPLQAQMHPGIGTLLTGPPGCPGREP
# [3] = target: T1, Sphingosine kinase 2 (Homo sapiens); conditions: at 1 µM
# [4] = target: Casein kinase II subunit alpha (Homo sapiens) (UniProt P68400); conditions: at 0.1 µM
# Chain of Casein kinase II subunit alpha (Homo sapiens) (P68400 whole entry, looked up): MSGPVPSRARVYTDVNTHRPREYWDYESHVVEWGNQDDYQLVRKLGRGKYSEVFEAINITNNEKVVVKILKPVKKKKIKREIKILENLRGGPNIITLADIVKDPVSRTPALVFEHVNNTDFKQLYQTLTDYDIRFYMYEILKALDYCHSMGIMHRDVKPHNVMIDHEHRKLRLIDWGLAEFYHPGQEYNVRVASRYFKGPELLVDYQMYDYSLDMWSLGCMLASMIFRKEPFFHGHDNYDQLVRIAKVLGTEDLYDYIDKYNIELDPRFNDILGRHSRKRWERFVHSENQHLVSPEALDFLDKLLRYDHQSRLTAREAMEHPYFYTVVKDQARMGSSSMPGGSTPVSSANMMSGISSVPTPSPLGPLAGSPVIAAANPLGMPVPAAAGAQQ
# [5] = target: Casein kinase II subunit alpha (Homo sapiens) (UniProt P68400); conditions: at 1 µM
# [6] = target: T2, Inhibitor of nuclear factor kappa-B kinase subunit alpha (Homo sapiens) (UniProt O15111); conditions: at 0.1 µM
# T2 sequence (whole entry): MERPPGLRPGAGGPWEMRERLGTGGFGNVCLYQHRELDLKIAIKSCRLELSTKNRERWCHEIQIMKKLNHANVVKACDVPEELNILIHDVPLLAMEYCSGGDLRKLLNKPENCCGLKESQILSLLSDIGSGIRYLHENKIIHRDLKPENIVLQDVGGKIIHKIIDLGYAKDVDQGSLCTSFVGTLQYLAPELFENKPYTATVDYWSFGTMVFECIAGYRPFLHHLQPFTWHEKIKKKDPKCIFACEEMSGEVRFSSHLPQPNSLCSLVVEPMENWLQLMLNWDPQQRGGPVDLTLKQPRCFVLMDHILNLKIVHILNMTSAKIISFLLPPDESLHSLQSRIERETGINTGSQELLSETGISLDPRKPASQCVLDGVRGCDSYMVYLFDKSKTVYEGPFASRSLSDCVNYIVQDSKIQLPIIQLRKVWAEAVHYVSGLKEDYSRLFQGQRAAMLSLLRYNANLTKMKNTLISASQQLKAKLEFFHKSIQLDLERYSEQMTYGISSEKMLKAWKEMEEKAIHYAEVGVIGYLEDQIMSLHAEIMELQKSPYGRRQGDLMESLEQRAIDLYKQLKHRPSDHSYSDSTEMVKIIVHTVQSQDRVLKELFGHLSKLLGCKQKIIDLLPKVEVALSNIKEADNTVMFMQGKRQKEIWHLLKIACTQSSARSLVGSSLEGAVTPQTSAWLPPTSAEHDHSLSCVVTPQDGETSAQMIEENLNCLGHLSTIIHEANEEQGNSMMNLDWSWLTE
# [7] = target: T2, Inhibitor of nuclear factor kappa-B kinase subunit alpha (Homo sapiens); conditions: at 1 µM
# [8] = target: T3, Inhibitor of nuclear factor kappa-B kinase subunit beta (Homo sapiens) (UniProt O14920); conditions: at 0.1 µM
# T3 sequence (whole entry): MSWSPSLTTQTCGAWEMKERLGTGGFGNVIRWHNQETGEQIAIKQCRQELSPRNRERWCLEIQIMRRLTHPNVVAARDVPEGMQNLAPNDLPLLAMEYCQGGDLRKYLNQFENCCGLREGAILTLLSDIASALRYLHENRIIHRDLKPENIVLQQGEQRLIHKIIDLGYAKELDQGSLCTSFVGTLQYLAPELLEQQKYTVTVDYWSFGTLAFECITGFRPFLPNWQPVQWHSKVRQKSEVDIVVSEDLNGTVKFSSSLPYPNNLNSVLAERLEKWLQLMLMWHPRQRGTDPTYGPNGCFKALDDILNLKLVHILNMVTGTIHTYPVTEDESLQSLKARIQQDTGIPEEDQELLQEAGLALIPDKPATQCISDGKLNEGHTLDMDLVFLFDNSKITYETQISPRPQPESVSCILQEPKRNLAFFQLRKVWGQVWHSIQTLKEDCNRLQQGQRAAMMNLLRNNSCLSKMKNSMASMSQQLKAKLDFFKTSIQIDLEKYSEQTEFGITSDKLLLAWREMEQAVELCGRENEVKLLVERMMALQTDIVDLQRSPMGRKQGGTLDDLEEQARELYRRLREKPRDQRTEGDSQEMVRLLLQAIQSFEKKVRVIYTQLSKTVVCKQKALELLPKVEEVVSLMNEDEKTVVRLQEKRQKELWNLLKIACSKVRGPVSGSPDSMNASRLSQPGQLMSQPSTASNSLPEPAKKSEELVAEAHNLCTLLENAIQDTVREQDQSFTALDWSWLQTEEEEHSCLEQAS
# [9] = target: T3, Inhibitor of nuclear factor kappa-B kinase subunit beta (Homo sapiens); conditions: at 1 µM
# [10] = target: T4, Inhibitor of nuclear factor kappa-B kinase subunit epsilon (Homo sapiens) (UniProt Q14164); conditions: at 0.1 µM;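 also: mean inhibition of IKKε reported, from the GSK PKIS dataset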
# T4 sequence (whole entry): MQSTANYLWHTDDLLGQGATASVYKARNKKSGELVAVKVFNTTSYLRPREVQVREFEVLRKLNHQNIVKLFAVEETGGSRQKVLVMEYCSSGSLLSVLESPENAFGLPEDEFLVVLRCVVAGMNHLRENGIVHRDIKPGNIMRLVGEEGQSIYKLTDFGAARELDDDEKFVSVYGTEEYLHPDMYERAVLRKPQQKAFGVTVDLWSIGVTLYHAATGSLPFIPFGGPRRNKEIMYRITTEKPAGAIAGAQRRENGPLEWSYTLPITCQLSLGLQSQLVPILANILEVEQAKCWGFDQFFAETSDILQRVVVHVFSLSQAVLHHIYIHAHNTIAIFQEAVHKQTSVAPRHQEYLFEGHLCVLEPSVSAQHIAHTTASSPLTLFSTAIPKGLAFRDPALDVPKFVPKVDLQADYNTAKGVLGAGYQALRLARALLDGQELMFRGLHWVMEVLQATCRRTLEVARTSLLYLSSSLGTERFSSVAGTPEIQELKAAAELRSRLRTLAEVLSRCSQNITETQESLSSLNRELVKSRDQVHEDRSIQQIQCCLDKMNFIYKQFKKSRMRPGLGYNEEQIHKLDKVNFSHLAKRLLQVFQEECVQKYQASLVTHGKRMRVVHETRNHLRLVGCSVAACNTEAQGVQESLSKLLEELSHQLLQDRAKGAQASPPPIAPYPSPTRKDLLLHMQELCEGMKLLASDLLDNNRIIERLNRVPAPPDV
# Chain of Sphingosine kinase 1 (Homo sapiens) (Q9NYA1 whole entry): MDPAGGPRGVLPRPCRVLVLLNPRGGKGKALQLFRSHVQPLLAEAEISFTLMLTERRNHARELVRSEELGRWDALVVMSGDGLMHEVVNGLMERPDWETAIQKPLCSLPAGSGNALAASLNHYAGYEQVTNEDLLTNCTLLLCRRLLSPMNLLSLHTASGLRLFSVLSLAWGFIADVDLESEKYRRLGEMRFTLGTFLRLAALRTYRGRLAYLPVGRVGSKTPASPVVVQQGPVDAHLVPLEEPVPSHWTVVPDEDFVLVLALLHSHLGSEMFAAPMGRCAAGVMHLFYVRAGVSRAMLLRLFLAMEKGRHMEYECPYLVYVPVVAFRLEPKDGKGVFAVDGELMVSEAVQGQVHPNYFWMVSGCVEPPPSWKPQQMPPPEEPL
Compound,inhibition [1] [%],inhibition [2] [%],inhibition [3] [%],inhibition [4] [%],inhibition [5] [%],inhibition [6] [%],inhibition [7] [%],inhibition [8] [%],inhibition [9] [%],inhibition [10] [%]
COc1ccc(-c2oc3ncnc(N)c3c2-c2ccc(NC(=O)Nc3cc(C(F)(F)F)ccc3F)cc2)cc1,-0.9,0.08,0.05,6.63,16.7,1.18,2.5,7.03,5.27,8.13
O=C(Nc1n[nH]c2cc(-c3ccc(F)cc3)ccc12)C1CC1,0.32,0.15,-0.37,2.04,0.79,4.81,-0.71,4.46,2.08,4.25
Cc1cccc(Nc2ncc(-c3ccccc3)o2)c1,3.75,0.62,-1.72,4.16,3.49,3.87,7.95,4.82,5.08,5.18
COc1ccc(-c2nn3ncccc3c2-c2ccnc(Nc3ccc4c(c3)OCCO4)n2)cc1,-0.22,-0.07,0.39,7.89,3.92,6.88,1.71,3.03,1.7,1.54
Nc1ncc(-c2cccc(S(N)(=O)=O)c2)c2scc(-c3ccc(F)c(Cl)c3)c12,-4.57,-1.05,0.43,9.52,3.4,-2.46,-3.58,3,5.65,7.15
Cc1cccc2c1NC(=O)/C2=N\Nc1ccc(S(N)(=O)=O)cc1,1.88,-0.11,0.27,-0.53,0.34,2.87,0.58,2.93,3.79,3.32
CC1=C(C(=O)Nc2cc(Cl)c3[nH]ncc3c2)C(c2ccc(C(F)(F)F)cc2)CC(=O)N1 (stereo not given),-1.96,0.58,0.72,3.06,1.13,4.43,4.34,3.26,5.73,4.64
c1ccc(COc2ccc(Nc3ncnc4ccc(-c5ccco5)cc34)cc2)cc1,0.95,-2.53,1.35,1.23,4.42,-5.49,0.49,1.07,0.01,4.51
Fc1ccc(-c2nn3ncccc3c2-c2ccnc(Nc3ccc4c(c3)OCCO4)n2)cc1,0.16,0,0.35,2.03,0.07,9.88,7.87,5.46,4.62,5.66
CC(C)(CO)CNC(=O)c1ccc2c(c1)/C(=N/Nc1ccc(S(N)(=O)=O)cc1)C(=O)N2,0.62,0.34,0.16,2.49,23.5,4.85,3.43,3.25,0.5,14.3
Nc1nc(-c2ccc(F)cc2)c(-c2ccc3ncccc3n2)s1,-1.38,-1.13,-1.05,6.47,13,2.92,5.46,5.24,4.99,6.57
COc1ccc(-c2cc(-c3c[nH]nc3-c3ccccn3)ccn2)cc1,0.76,-1.45,-1.01,5.84,8.65,-3.06,10.5,7.11,8.08,7.81
COc1ccc2c(-c3ccnc(Nc4cccc(OC(F)(F)F)c4)n3)cnn2n1,-1.74,1.81,-2.35,4,20,4.59,7.22,3.15,6.88,9.38
CCN1CCC(CC(=O)Nc2n[nH]c3nnc(-c4cccc(F)c4F)cc23)CC1,1.84,-1.05,0,5.23,2.82,4.71,0.12,5.28,3.6,4.71
N#Cc1c(NC(=O)c2ccc(F)cc2)sc2c1CCCC2,-1.09,0.33,0,0.61,1.89,5.73,4.51,1.94,4.15,2.43
Nc1nc(-c2cccc(Cl)c2)c(-c2ccc3ncccc3n2)s1,-3.27,0.78,0.1,4.99,15.3,10.6,13.9,8.18,7.33,9.04
Fc1ccc(-c2cc(-c3c[nH]nc3-c3ccccn3)ccn2)cc1,-2.44,-0.74,-0.12,3.83,11.9,5.34,3.99,5.76,9.85,8.65
COc1cc2c(cc1Nc1nc(Nc3ccsc3C(N)=O)c3cc[nH]c3n1)N(C(=O)CN(C)C)CCC2(C)C,1.56,-0.3,-2.8,39.4,75.3,5.27,0.27,8.68,6.07,10.8
CS(=O)(=O)CCNCc1ccc(-c2ccc3ncnc(Nc4ccc(OCc5ccccc5)c(C(F)(F)F)c4)c3c2)o1,3.88,-1.22,0.8,10.8,4.64,5.21,0.84,9.46,10.4,6.52
